# Test results from PubChem BioAssay (Tox21).
# Where “and” joins values, the source holds several entries; their conditions need not be identical. Equal values may be shown once. Records with an inconclusive call do not appear. Entries that show only a call come without a potency. A structure can be active in one record and inactive in another. Calls of active or inactive are those of the source. Unless noted, calls come from the whole dose curve; as a rule, active = well fitted curve in the direction sought with a large enough effect in the repeat runs; inconclusive = weak or mixed curves; inactive = no such curve, though single readings can be large; an effect the other way counts as inactive or inconclusive.
# Assays:
# [1] = qHTS assay to identify small molecule agonists of the estrogen receptor alpha (ER-alpha) signaling pathway in the presence of an antagonist - cell viability counter screen (AID 1259386);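 note: cells exposed to compounds for 22 h at 37 °C before the viability read; nearly all actives have a fitted effect of over 30% in size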; note: potency is the fitted concentration of half-maximal effect
# In short: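 Cytotoxicity was measured in parallel with the ERE-luciferase agonist screen, in the same wells. The cells were VM7Luc4E2, which endogenously express ER-alpha, and treatment was with compounds plus 10.0nM ICI-182,780 for 22hr.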
# [2] = molecular target: Progesterone receptor (Homo sapiens) (UniProt P06401); test: qHTS assay to identify small molecule agonists of the progesterone receptor (PR) signaling pathway (AID 1346784; calls by dose curve; note: nearly all actives have a fitted effect of over 30% in size)
# Chain of Progesterone receptor (Homo sapiens) (P06401 whole entry, looked up): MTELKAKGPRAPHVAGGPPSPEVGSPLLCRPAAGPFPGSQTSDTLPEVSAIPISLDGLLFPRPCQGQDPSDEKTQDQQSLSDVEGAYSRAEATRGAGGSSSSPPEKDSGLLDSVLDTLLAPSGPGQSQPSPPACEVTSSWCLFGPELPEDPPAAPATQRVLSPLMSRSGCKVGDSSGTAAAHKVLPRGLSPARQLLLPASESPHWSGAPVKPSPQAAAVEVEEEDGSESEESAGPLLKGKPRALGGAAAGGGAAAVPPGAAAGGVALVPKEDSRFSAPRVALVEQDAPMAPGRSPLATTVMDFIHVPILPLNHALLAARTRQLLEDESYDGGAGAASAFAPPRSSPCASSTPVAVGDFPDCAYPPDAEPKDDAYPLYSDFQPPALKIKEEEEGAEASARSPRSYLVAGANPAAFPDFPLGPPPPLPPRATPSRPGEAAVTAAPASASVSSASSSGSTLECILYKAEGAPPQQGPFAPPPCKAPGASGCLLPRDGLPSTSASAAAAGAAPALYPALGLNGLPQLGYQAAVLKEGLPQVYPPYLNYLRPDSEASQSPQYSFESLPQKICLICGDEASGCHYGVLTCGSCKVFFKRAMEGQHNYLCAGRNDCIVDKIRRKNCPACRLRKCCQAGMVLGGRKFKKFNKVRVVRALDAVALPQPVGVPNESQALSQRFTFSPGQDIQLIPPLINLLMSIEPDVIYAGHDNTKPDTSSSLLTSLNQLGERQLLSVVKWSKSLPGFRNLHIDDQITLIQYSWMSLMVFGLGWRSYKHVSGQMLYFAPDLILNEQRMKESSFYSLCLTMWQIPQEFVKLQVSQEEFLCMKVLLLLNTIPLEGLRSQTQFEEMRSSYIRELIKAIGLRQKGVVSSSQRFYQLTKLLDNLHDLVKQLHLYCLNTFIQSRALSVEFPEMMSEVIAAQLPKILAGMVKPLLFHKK
# In short: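 HEK 293T PR-UAS-bla reporter cells, 2% charcoal-stripped FBS; 6 hr settle at 37C/5% CO2, compound (DMSO) 16 hr, LiveBLAzer B/G FRET substrate 2 hr RT, fluorescence intensity read.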
# [3] = molecular target: Progesterone receptor (Homo sapiens) (UniProt P06401); test: qHTS assay to identify small molecule antagonists of the progesterone receptor (PR) signaling pathway (AID 1346795; active = well fitted inhibition curve with a large enough effect in the signal ratio in the repeat runs, not every such curve was filed as active; the % refers to the signal ratio)
# In short: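 Beta-lactamase reporter, HEK293T PR-UAS-bla line; 2% charcoal-stripped FBS; 6 hr pre-incubation, 37C/5% CO2. Compound + R5020 1 nM final, 16 hr. LiveBLAzer B/G FRET substrate, 2 hr RT; fluorescence intensity read.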
# [4] = qHTS assay to identify small molecule antagonists of the progesterone receptor (PR) signaling pathway - cell viability counter screen (AID 1346798); note: series mostly up to about 92 µM; nearly all actives have a fitted effect of over 50% in size
# In short: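 Luminescence readout (CellTiter-Glo, 30 min, RT) of viability in PR-UAS-bla HEK293T cells exposed to compound and R5020 agonist for 16 hr at 37C, 5% CO2; run in the same wells as the beta-lactamase reporter read.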
# [5] = qHTS assay to identify small molecule agonists of the progesterone receptor (PR) signaling pathway - cell viability counter screen (AID 1346799; calls by dose curve; note: nearly all actives have a fitted effect of over 45% in size)
# In short: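 HEK293T PR-UAS-bla, 3,000 cells/well, 2% charcoal-stripped FBS; 6 h settle, compound 16 h at 37C/5% CO2; LiveBLAzer 2 h RT, then CellTiter-Glo 30 min RT, luminescence read.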
# [6] = qHTS assay to identify small molecule antagonists of the TGF-beta/Smad signaling pathway - cell viability counter screen (AID 1346824); note: nearly all actives have a fitted effect of over 50% in size
# In short: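 Cytotoxicity counter-screen run in the same wells as the beta-lactamase Smad reporter read: CellTiter-Glo luminescence after 30 min at room temperature. HEK 293T SBE-bla cells had 5 hr compound exposure at 37 C with TGF-beta1 (0.25 ng/mL stock).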
# [7] = qHTS assay to identify small molecule agonists of the TGF-beta/Smad signaling pathway - cell viability counter screen (AID 1346829); note: top concentration of the series differs between compounds; nearly all actives have a fitted effect of over 45% in size
# In short: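 HEK 293T SBE-bla line, 5 hr compound exposure at 37 C, multiplexed CellTiter-Glo viability read by luminescence.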
# [8] = qHTS assay to identify small molecule agonists of the TGF-beta/Smad signaling pathway (AID 1346859; active = well fitted activation curve with a large enough effect in the signal ratio in the repeat runs, not every such curve was filed as active; the % refers to the signal ratio; note: series mostly up to about 77 µM)
# In short: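 Read-out: fluorescence at 460 and 530 nm (405 nm excitation) after a 2 hr room-temperature incubation with beta-lactamase FRET substrate. SBE-bla HEK 293T cells had been treated with test compounds for 5 hr at 37 C.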
# [9] = molecular target: Thyrotropin-releasing hormone receptor (Homo sapiens) (UniProt P34981); test: qHTS assay to identify small molecule antagonists of the thyrotropin-releasing hormone receptor (TRHR) signaling pathway (AID 1346877; active = well fitted inhibition curve with a large enough effect in the repeat runs, not every such curve was filed as active; note: series mostly up to about 51 µM)
# Chain of Thyrotropin-releasing hormone receptor (Homo sapiens) (P34981 whole entry, looked up): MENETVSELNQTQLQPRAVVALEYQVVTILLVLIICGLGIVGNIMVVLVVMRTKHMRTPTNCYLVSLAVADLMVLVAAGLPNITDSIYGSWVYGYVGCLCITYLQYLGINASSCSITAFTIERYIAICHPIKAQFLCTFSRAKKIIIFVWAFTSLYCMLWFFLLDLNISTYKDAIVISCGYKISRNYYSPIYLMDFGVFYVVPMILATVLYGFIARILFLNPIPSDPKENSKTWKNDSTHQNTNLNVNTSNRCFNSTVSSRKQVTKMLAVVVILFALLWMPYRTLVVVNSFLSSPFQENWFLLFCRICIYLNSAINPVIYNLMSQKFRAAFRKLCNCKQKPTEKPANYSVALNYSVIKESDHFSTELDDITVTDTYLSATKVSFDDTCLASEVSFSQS
# In short: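 Antagonism is measured as suppression of the calcium response to 1 nM TRH in TRHR-HEK293 cells that have been dye-loaded for 2 h at 37 °C after overnight plating. Each compound is tested at 15 concentrations in triplicate.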
# [10] = molecular target: Thyrotropin-releasing hormone receptor (Homo sapiens) (UniProt P34981); test: qHTS assay to identify small molecule agonists of the thyrotropin-releasing hormone receptor (TRHR) signaling pathway (AID 1346891; calls by dose curve;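 note: HEK293 cells expressing TRHR with calcium dye readout; series mostly up to about 58 µM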)
# In short: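 HEK293/TRHR cells, 1500 per well, 18 h 37 °C; Ca dye 2 h 37 °C; pin-tool compound addition (agonist mode); kinetic fluorescence 3 min, 1 s reads; 15 concentrations, triplicate.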
# [11] = Human pregnane X receptor (PXR) small molecule agonists, qHTS cell viability counter screen (AID 1346977); note: nearly all actives have a fitted effect of over 50% in size; note: potency is the fitted concentration of half-maximal effect
# In short: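 Fluorescence read-out (CellTiter-Fluor) of viability in PXR-Luc HepG2 cells, multiplexed with the luciferase agonist read. Compounds in DMSO added after 5hr plating; 24hr total exposure at 37C, 5% CO2.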
# [12] = Caspase-3/7 induction in HepG2 cells by small molecules, qHTS assay (AID 1346978); note: nearly all actives have a fitted effect of over 15% in size
# In short: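 Caspase-3/7 induction was measured by Caspase-Glo 3/7 luminescence (30 min, room temperature) after a 17 hr compound exposure of wild-type HepG2 cells seeded at 2,000 per well and pre-incubated 5 hr.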
# [13] = Caspase-3/7 induction in CHO-K1 cells by small molecules, qHTS cell viability counter screen (AID 1346979); note: nearly all actives have a fitted effect of over 35% in size; note: potency is the fitted concentration of half-maximal effect
# In short: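 CHO-K1 wt, 1,500 cells/well; 5hr pre-incubation 37C/5% CO2; compound pin transfer (DMSO); 16hr exposure; CellTiter-Fluor added, 1hr, fluorescence read.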
# [14] = Caspase-3/7 induction in CHO-K1 cells by small molecules, qHTS assay (AID 1346980); note: nearly all actives have a fitted effect of over 15% in size
# In short: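 Luminescent Caspase-Glo 3/7 read (30min, room temperature) quantified apoptosis induction. Cells were wild-type CHO-K1, treated with compound for 17hr at 37 C and 5% CO2.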
# [15] = Caspase-3/7 induction in HepG2 cells by small molecules, qHTS cell viability counter screen (AID 1346981); note: nearly all actives have a fitted effect of over 30% in size; note: potency is the fitted concentration of half-maximal effect
# In short: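 Cell viability is measured as a cytotoxicity counter screen alongside the Caspase-Glo 3/7 readout in identical wells. Wild-type HepG2 cells are treated with test compounds for 16 hr at 37 C before CellTiter-Fluor addition and a 1-hr incubation.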
# [16] = molecular target: Nuclear receptor subfamily 1 group I member 2 (Homo sapiens) (UniProt O75469); test: Human pregnane X receptor (PXR) small molecule agonists, qHTS assay (AID 1346982); note: nearly all actives have a fitted effect of over 35% in size; note: potency is the fitted concentration of half-maximal effect
# Chain of Nuclear receptor subfamily 1 group I member 2 (Homo sapiens) (O75469 whole entry, looked up): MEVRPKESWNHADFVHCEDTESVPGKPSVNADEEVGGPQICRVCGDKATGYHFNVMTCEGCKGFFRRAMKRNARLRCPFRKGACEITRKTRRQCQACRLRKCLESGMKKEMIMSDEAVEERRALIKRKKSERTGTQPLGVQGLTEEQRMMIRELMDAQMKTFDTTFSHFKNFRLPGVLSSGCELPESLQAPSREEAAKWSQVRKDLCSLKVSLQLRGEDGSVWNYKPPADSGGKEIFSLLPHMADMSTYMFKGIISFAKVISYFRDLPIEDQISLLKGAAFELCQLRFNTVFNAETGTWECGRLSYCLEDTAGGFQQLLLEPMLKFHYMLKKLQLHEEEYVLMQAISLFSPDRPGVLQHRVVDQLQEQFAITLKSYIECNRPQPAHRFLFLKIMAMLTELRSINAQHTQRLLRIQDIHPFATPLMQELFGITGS
# In short: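 Cells: HepG2 stably carrying PXR-Luc. Medium held 5% charcoal-stripped FBS. Compounds in DMSO added after 5 hr plating, incubated 24 hr, then luminescence quantified with ONE-Glo.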
# [17] = molecular target: Acetylcholinesterase (Homo sapiens) (UniProt P22303); test: Acetylcholinesterase (AChE) small molecule antagonists: colormetric cell-based qHTS assay (AID 1347395; calls by dose curve; note: nearly all actives have a fitted effect of over 30% in size)
# Chain of Acetylcholinesterase (Homo sapiens) (P22303 whole entry, looked up): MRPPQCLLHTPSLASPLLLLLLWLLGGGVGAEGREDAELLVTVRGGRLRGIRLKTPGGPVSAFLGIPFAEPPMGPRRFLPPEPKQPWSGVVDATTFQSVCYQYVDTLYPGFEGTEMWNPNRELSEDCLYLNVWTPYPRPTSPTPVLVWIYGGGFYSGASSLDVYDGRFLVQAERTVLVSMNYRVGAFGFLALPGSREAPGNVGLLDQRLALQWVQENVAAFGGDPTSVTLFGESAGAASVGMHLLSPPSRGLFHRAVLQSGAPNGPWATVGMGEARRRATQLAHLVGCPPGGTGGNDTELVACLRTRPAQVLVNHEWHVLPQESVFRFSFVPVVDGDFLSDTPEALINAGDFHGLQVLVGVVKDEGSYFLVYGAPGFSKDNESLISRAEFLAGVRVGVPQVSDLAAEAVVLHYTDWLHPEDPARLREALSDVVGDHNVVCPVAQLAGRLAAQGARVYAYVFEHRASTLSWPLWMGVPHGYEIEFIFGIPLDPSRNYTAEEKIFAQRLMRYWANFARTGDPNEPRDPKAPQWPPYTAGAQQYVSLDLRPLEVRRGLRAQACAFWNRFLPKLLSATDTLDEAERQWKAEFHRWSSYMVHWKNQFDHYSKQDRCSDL
# In short: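 SH-SY5Y cells; cpd 30 min 37 C; + DTNB/acetylthiocholine, 90 min 37 C; colorimetric thiocholine read; qHTS.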
# [18] = molecular target: Nuclear receptor subfamily 1 group I member 2 (Rattus norvegicus) (UniProt Q9R1A7); test: Rat pregnane X receptor (rPXR) activation by small molecules, qHTS assay (AID 1346983); details: rPXR luciferase reporter cells, One-Glo luminescence, 24 h; max activation: stronger effect = higher value; note: nearly all actives have a fitted effect of over 20% in size
# Chain of Nuclear receptor subfamily 1 group I member 2 (Rattus norvegicus) (Q9R1A7 whole entry, looked up): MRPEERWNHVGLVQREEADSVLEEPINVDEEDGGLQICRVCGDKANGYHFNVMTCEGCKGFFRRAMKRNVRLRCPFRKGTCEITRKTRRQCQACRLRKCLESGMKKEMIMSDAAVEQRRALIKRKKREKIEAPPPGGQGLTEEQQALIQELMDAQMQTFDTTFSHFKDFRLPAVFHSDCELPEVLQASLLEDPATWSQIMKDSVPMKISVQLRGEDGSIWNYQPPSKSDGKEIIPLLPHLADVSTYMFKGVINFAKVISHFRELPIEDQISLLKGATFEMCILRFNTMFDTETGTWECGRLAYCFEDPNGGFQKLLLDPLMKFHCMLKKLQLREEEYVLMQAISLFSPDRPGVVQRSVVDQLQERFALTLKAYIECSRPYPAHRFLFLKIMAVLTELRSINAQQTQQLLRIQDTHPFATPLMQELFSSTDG
# In short: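 Luminescent readout (One-Glo luciferase, 30 min room temperature) followed 24 hr compound treatment at 37 C of rPXR cells plated 2,000 per well and preincubated 5hr; qHTS format with compounds delivered in DMSO.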
# [19] = molecular target: Nuclear receptor subfamily 1 group I member 2 (Homo sapiens) (UniProt O75469); test: CYP3A4 induction through human pregnane X receptor (PXR) by small molecules, qHTS assay (AID 1346984); note: nearly all actives have a fitted effect of over 40% in size
# In short: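 Quantitative HTS in DPX-2 cells, i.e. HepG2 transfected with PXR response element and CYP3A4-promoter luciferase. Compounds in DMSO incubated 24hr at 37C; then P450-Glo CYP3A4 substrate, 3uM final, 3hr; One-Glo luminescence.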
# [20] = molecular target: Nuclear receptor subfamily 1 group I member 2 (Homo sapiens) (UniProt O75469); test: Human pregnane X receptor (PXR) activation by small molecules, qHTS assay (AID 1346985); note: nearly all actives have a fitted effect of over 40% in size; note: potency is the fitted concentration of half-maximal effect
# In short: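 DPX-2 cells (HepG2 co-transfected with a PXR response element and a CYP3A4-promoter luciferase construct) were seeded at 2,000 per well, rested 5 hr at 37C, then exposed to DMSO-dissolved compounds for 24 hr. Activation was read as luciferase luminescence.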
Structure (SMILES),Potency [1],Potency [2],Potency [3],Potency [4],outcome [5],Potency [6],Potency [7],outcome [8],outcome [9],outcome [10],Potency [11],outcome [12],Potency [13],outcome [14],Potency [15],Potency [16],Potency [17],max activation [18],Potency [19],Potency [20]
O=S(=O)(O)OOS(=O)(=O)O,inactive,inactive,inactive,inactive,inactive,inactive,inactive,inactive,inactive,inactive,inactive,inactive,inactive,inactive,inactive,inactive,inactive,,,
CC(C)(C)C(=O)CCl,inactive,inactive,inactive,inactive,,inactive,inactive,inactive,inactive,inactive,inactive,inactive,inactive,inactive,inactive,inactive,inactive,,,
O=[N+]([O-])c1ccc(Cl)c(Cl)c1,inactive,inactive,inactive,inactive,,inactive,inactive,inactive,inactive,inactive,inactive,inactive,inactive,inactive,inactive,inactive,inactive,,,
OC[C@@H](O)[C@H]1O[C@@H]2O[C@H](C(Cl)(Cl)Cl)O[C@@H]2[C@H]1O,inactive,inactive,inactive,inactive,,inactive,inactive,inactive,inactive,inactive,inactive,inactive,inactive,inactive,inactive,inactive,inactive,-1.13% (inactive),inactive,inactive
c1ccc2c(c1)CCCC2,inactive,inactive,inactive,inactive,,inactive,inactive,inactive,inactive,inactive,inactive,inactive,inactive,inactive,inactive,inactive,inactive,,,
Cl/C=C/Cl,inactive,inactive,inactive,inactive,inactive,inactive,inactive,inactive,inactive,inactive,inactive,inactive,inactive,inactive,inactive,inactive and 29.6 µM (active),inactive,,,
Nc1nc(N)nc(NC2CC2)n1,inactive,inactive,inactive,inactive,,inactive,inactive,inactive,inactive,inactive,inactive,inactive,inactive,inactive,inactive,inactive,inactive,-4.09% (inactive),inactive,inactive
O=C(O)COc1ccccc1,inactive,inactive,inactive,inactive,,inactive,inactive,inactive,inactive,inactive,inactive,inactive,inactive,inactive,inactive,inactive,inactive,-1.4% (inactive),inactive,inactive
Nc1ccc(N)cc1,54.7 µM (active) and 54.5 µM (active),inactive,inactive,inactive,,inactive,inactive,inactive,inactive,inactive,54.5 µM (active) and inactive,inactive,48.8 µM (active) and 54.5 µM (active),inactive,54.5 µM (active) and inactive,54.5 µM (active) [middle of 4 runs],,,,25.1 µM (active)
C=CC(=O)OCCCCCC(C)C,inactive,inactive,inactive,inactive,,inactive,inactive,inactive,inactive,inactive,inactive,inactive,inactive,inactive,inactive,inactive,inactive,,,
COS(=O)(=O)OC,inactive,inactive,inactive,inactive,,inactive,inactive,inactive,inactive,inactive,inactive,inactive,inactive,inactive,inactive,inactive,inactive,,,
CC(C)c1cccc(C(C)C)c1O,inactive,inactive,inactive,inactive,inactive,inactive,inactive,inactive,inactive,inactive,inactive,inactive,inactive,inactive,inactive,,inactive,,,
Nc1cccc(Cl)c1,inactive,inactive,inactive,inactive,inactive,inactive,inactive,inactive,,,inactive,inactive,inactive,inactive,inactive,inactive,inactive,,,
NNc1ccccc1,inactive,inactive,inactive,inactive,inactive,inactive,inactive,inactive,,,inactive,inactive,inactive,inactive,inactive,61 µM (active) and inactive,,-1.33% (inactive),,inactive
CC(=O)/C=C/c1ccccc1,inactive,inactive,inactive,inactive,,inactive,inactive,inactive,inactive,inactive,inactive,inactive,inactive,inactive,inactive,inactive,inactive,,,
Cc1ccc(N)cc1,inactive,inactive,inactive,inactive,inactive,inactive,inactive,inactive,,,inactive,inactive,inactive,inactive,inactive,4.35 µM (active) and 29.6 µM (active) and 27.3 µM (active),,,,
